PPC-1+TRAIL kill: PPC-1 cancer cell killing with TRAIL present | PPC-1 cells + TRAIL, ATPLite viability luminescence | cell killing (% activity), % at 4 µM or 5 µM | actives 0.41% (n = 220,000) | AID 1443;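 active = cell killing above 50% in the first pass at 4 µM, then a duplicate retest at 5 µM averaging 50% or more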
C8 TRAIL sens: caspase-8 TRAIL sensitization. actives 1% (n = 360,000). AID 624354. NB7+C8 cells + TRAIL, ATPlite viability luminescence. inhibition (viability loss, TRAIL sensitization), % at 10 µM;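 active = compounds causing at least 50% loss of cell viability in the single-dose screen, relative to plate controls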
HSF1 inhib: HSF1 inhibition; NIH3T3-HGL HSE-luciferase, MG132-induced, luminescence 8 h; active compounds read low; activity change, negative = inhibition, % at 7.5 µM (by protocol); actives 0.77% (n = 300,000);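 active = more than half of replicate wells show activity change below -50%, luminescence cut by over half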;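 also: luciferase reports HSF-1 transcriptional activity via heat shock element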
STAT1 blocker: reduces IFN-gamma driven STAT1 reporter signal; inhibition, % at 5.5 µM; NIH 3T3 STAT1-luciferase reporter, luminescence; actives 0.35% (n = 200,000); AID 920;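 active = inhibition above a set limit, the mean inhibition across all tested compounds plus 3 SD, cut at about 34% in these data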
HSP90 refold inh: inhibitors of HSP90 luciferase refolding in rabbit reticulocyte lysate. actives 0.91% (n = 290,000). inhibition, % at 5.6 µM. luciferase refolding luminescence, 3 h. AID 1789;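 active = inhibition above the screen-wide mean plus 3 SD, computed separately per campaign, cut at about 16% in these data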;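 also: inhibitors lower the luminescence because luciferase stays unfolded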
STAT3 blocker: inhibitors of IL-6 induced STAT3 signaling | AID 862 | actives 0.89% (n = 190,000) | inhibition, % at 5.5 µM | U3A cells, IL-6 STAT3-luciferase reporter, luminescence; host cell line lacks STAT1;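 active = inhibition above the mean inhibition across all screened compounds plus 3 SD, cut at about 44% in these data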
Numbers stand for hits; 0 = inactive; - = not tested or not shown. Sampled rows, rich in hits. Any-hit rate of the full collection: about 2.4%.

SMILES | PPC-1+TRAIL kill | C8 TRAIL sens | HSF1 inhib | STAT1 blocker | HSP90 refold inh | STAT3 blocker
CCN(CC)c1ccc(C2NC(=O)c3ccccc3N2)cc1 (centres undefined) | - | 92 | - | - | - | -
O=C(NCc1ccccc1)C1CCCN(S(=O)(=O)c2cccc3nsnc23)C1 (centres undefined) | - | 0 | -72.2 | - | 0 | -
NS(=O)(=O)c1cccc(NC(=O)CSc2nc3ccccc3c(=O)n2CC2CCCO2)c1 (centres undefined) | - | 0 | - | - | - | -
COC(=O)[C@H](CCSC)NC(=O)Cn1cc(C)c(=O)[nH]c1=O | - | 0 | - | - | - | -
CCOc1cccc2sc(N(CCCN(C)C)C(=O)c3ccc(S(=O)(=O)N4CCc5ccccc5C4)cc3)nc12 | - | 68.3 | 0 | - | 0 | -
C#CCN(C[C@@H]1[C@@H](OC(=O)NCCCCCC)[C@@H](OC(=O)NCCCCCC)Cn2c(=O)ccc(=O)n21)S(=O)(=O)c1ccc(C)cc1 | - | 89.4 | - | - | - | -
CC(C)(NC(=O)c1cc(Cl)c2ccccc2c1O)C(=O)O | 0 | 0 | -83 | - | 0 | -
CC(C)N1CCC(N2CCN(C3CCCC3)CC2CCO)CC1 (centres undefined) | 0 | 0 | -56 | 0 | 0 | 0
O=C1c2ccccc2C(=O)c2c1oc(C(F)(F)F)c2C(=O)c1ccccc1 | 0 | 96.1 | -78.3 | 0 | 0 | 0
CN(C)S(=O)(=O)c1cccc(NC(=O)C2CCCN(C(=O)c3ccc(Cl)cc3)C2)c1 (centres undefined) | - | 0 | - | - | - | -
O=C(Nc1ccc(S(=O)(=O)N2CCOCC2)cc1)c1ccc(Cl)cc1Cl | - | 0 | -66.5 | - | 0 | -
COc1cccc(C2c3c(C)nn(-c4ccc([N+](=O)[O-])cc4)c3N=C3C(=O)Nc4ccccc4N32)c1 (centres undefined) | 0 | 0 | 0 | 0 | 0 | 0
O=C(N/N=C/c1cc(Br)c(O)c(Br)c1O)c1ccc2c(c1)OCCO2 | - | 0 | 0 | - | 0 | -
COC(=O)CCC(C(=O)CN1C(=O)c2ccccc2C1=O)N1C(=O)c2ccccc2C1=O (centres undefined) | - | 0 | - | - | - | -
CC(C)OC(=O)N(C)C[C@@H]1OCc2cnnn2CCCC(=O)N([C@H](C)CO)C[C@@H]1C | - | 0 | - | - | - | -
CC(=O)Nc1ccc(NC(=O)c2nc(S(=O)(=O)Cc3ccccc3)ncc2Cl)cc1 | - | 0 | -94 | - | 0 | -
Cc1nn(C)cc1S(=O)(=O)Nc1ccc2c(c1)OCCO2 | 0 | 0 | -63 | 0 | 0 | 0
CCN1CCN(C2=C(NS(=O)(=O)c3ccccc3)C(=O)c3ccccc3C2=O)CC1 | - | 61 | 0 | - | 0 | -
COc1ccccc1OCC(=O)NCC1CCCN(C(=O)c2cccc(C)c2)C1 (centres undefined) | - | 0 | - | - | - | -
c1ccn2c(SCc3ccc4c(c3)OCO4)nnc2c1 | 0 | 0 | -65 | 0 | 0 | 0
COc1ccc(NC2=Nc3ccccc3N3C2=Nc2c(c(C)nn2-c2ccc(C)cc2)C3c2cccnc2)cc1 (centres undefined) | 0 | 0 | -81 | 0 | 0 | 0
COc1ccc(-n2c(C)c(C(C)=O)c(C(C)=O)c2C)cc1 | 0 | 0 | -63.7 | 0 | 0 | 0
Nc1[nH]c(N=NC(=O)c2ccccc2O)c2ccccc12 | 0 | 72 | 0 | 0 | 0 | 0
COc1ccc(CCNc2cc(N3CCN(C(=O)c4ccc(C)cc4)CC3)ccc2[N+](=O)[O-])cc1OC | 0 | - | 0 | 0 | 0 | 0
O=c1cc(-c2ccccc2)oc2c1CCCC2 | - | 0 | - | - | - | -
SMILES | PPC-1+TRAIL kill | C8 TRAIL sens | HSF1 inhib | STAT1 blocker | HSP90 refold inh | STAT3 blocker
COc1ccccc1Oc1coc2cc(OCC(N)=O)ccc2c1=O | - | 0 | 0 | - | 0 | -
O=C(N1CCCCC1)N1CCN(S(=O)(=O)c2ccccc2)CC1 | - | 0 | -70.9 | - | 0 | -
Cc1nnc(NC(=O)CSc2nc3ccccc3o2)s1 | 0 | 0 | 0 | 0 | 0 | 0
Nc1[nH]c(C(=O)c2ccccc2)c(-c2ccccc2Cl)c1C(=O)c1ccccc1 | - | 0 | - | - | - | -
O=C(Nc1nnc([C@H]2C[C@H](O)[C@@H](CO)O2)s1)c1cccc(OC(F)(F)F)c1 | - | 0 | - | - | - | -
COc1ccc(C2C(C(=O)N3CCN(c4ccccc4)CC3)c3ccccc3C(=O)N2C)cc1OC (centres undefined) | 0 | 68 | 0 | 0 | 0 | 0
COc1ccc(N2C(=O)CC(Cc3ccccc3)C2=O)cc1 (centres undefined) | 0 | 0 | 0 | 0 | 0 | 0
CCc1ccc(C(O)c2ncc(-c3ccccc3OC)[nH]2)cc1 (centres undefined) | - | 0 | - | - | - | -
C=CC(=O)Nc1cccc(CN2C(=O)N(c3cc(OC)cc(OC)c3)Cc3cnc(NCCCCN(CC)CC)nc32)c1 | - | 0 | - | - | - | -

High-throughput results: PubChem, several laboratories
